{"source": "PubChem BioAssay (NCI)", "note": "About 79,000 compounds went through this panel and 15% of them were active in at least one assay; those are over-represented in the sample as a whole. Values without a mark were called inactive. The source made the active and inactive calls. No stated cut-off is given here; in the data, active means growth inhibition above about 70%; inactive means the rest.", "data": [{"experiment": "NCI Yeast Anticancer Drug Screen. Data for the sgs1 mgt1 strain (AID 161);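 further: 0% = growth of cultures given vehicle only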", "details": "S. cerevisiae sgs1 mgt1 strain, at 50.0 µM (retest, dose inferred, filed as 5.0), stronger effect = higher value", "method_in_brief": "(§1)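 Test agents were incubated with a DNA-repair-mutant yeast strain. Growth was then read and compared against vehicle-treated controls.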", "values": [{"smiles": "CCCCC#C[I+]c1ccccc1", "growth inhibition": "54%"}, {"smiles": "CCOC(=O)C1C(c2cccc(OC)c2O)c2cc3c(cc2OC1(C)N1CCCC1)OCO3", "note": "(stereo not drawn)", "growth inhibition": "39%"}, {"smiles": "Nc1ncnc2nn(C3OC(CO)C(O)C3O)nc12", "note": "(stereo not drawn)", "growth inhibition": "6%"}, {"smiles": "Nc1nc(-c2ccc3c(c2)Sc2ccccc2O3)cs1", "growth inhibition": "99% (active)"}, {"smiles": "O=C1C=CC(Nc2cccc([N+](=O)[O-])c2)C1Nc1cccc([N+](=O)[O-])c1", "note": "(stereo not drawn)", "growth inhibition": "-11%"}, {"smiles": "O=C(CC(=O)c1ccccc1)CC(=O)c1ccccc1", "growth inhibition": "85% (active)"}, {"smiles": "Fc1ccc(CSC(=S)Nc2ccc(Br)cc2)cc1", "growth inhibition": "99% (active)"}, {"smiles": "Cc1cc([N+](=O)[O-])c2nnnn2c1", "growth inhibition": "31%"}, {"smiles": "CN(c1ccc(C(N)=O)cc1)c1c(O)c2ccccc2[nH]c1=O", "growth inhibition": "51%"}, {"smiles": "O=C(/C=C\\c1cccc2ccccc12)c1ccccn1", "growth inhibition": "99% (active)"}, {"smiles": "COc1ccc2c(c1)CCc1c(CO)c(COC(=O)NC(C)C)n(C)c1-2", "growth inhibition": "92% (active)"}, {"smiles": "O=C1CC(O)CC(=O)C1=C(O)CCCCCCCCCCc1ccccc1", "note": "(stereo not drawn)", "growth inhibition": "57%"}, {"smiles": "CC1CCN(CCCOC(=O)c2ccccc2)CC1", "growth inhibition": "66%"}, {"smiles": "Cc1ccc(S(=O)(=O)OC2COC3C(OS(=O)(=O)c4ccc(C)cc4)COC23)cc1", "note": "(stereo not drawn)", "growth inhibition": "-27%"}, {"smiles": "Cc1nn(C(=S)S)c(C)c1N=Nc1cccc(F)c1", "growth inhibition": "-1%"}, {"smiles": "O=C1C(=Cc2ccccc2O)N=C(c2ccccc2)N1n1c(-c2ccccc2)nc2ccccc2c1=O", "growth inhibition": "24%"}, {"smiles": "O=C1/C(=C/c2ccccc2)CNC/C1=C\\c1ccccc1", "growth inhibition": "96% (active)"}, {"smiles": "Cc1cc(Br)c(P(=O)(O)O)cc1[N+](=O)[O-]", "growth inhibition": "-14%"}, {"smiles": "Oc1cc(Cc2ccccc2)c(Cc2ccccc2)cc1O", "growth inhibition": "96% (active)"}, {"smiles": "O=S1(=O)CCN(c2ccccc2CC(c2c[nH]c3ccccc23)c2c[nH]c3ccccc23)CC1", "growth inhibition": "79% (active)"}, {"smiles": "CCCCCC(O)C(C)CO", "note": "(stereo not drawn)", "growth inhibition": "-4%"}, {"smiles": "Cc1cc(=O)c2cc(N=Cc3ccc([N+](=O)[O-])o3)ccc2o1", "growth inhibition": "54%"}, {"smiles": "CN(C)C(=S)/N=c1\\ssc(=S)n1Cc1ccco1", "growth inhibition": "-9%"}, {"smiles": "O=[N+]([O-])c1ccc2nc(Nc3ccccc3)c(Nc3ccccc3)nc2c1", "growth inhibition": "93% (active)"}, {"smiles": "CC(=O)NC(CCC(=O)O)C(=O)O.[NH-]C1CCCCC1[NH-].[Pt+2]", "note": "(stereo not drawn)", "growth inhibition": "99% (active)"}, {"smiles": "CC(=O)Oc1c2c(c(C)c3ccccc13)C(=O)c1cccnc1C2=O", "growth inhibition": "6%"}, {"smiles": "C=C1C(=O)OC2C(C)C3C=CC(=O)[C@@]3(C)C(OC(=O)/C(C)=C/C)C1[C@@H]2OC(C)=O", "note": "(stereo partly drawn)", "growth inhibition": "92% (active)"}, {"smiles": "O=C(O)/C=C/c1ccc2c(c1)CC1(Cc3ccccc3C1)C2", "growth inhibition": "87% (active)"}, {"smiles": "C(=C\\c1ccc(-[n+]2nc(-c3ccccc3)nn2-c2ccccc2)cc1)/c1ccccc1", "growth inhibition": "100% (active)"}, {"smiles": "O=CC(O)C(O)C(O)C(O)C(=O)NCCCCCCCCCCCCNC(=O)C(O)C(O)C(O)C(O)C=O", "note": "(stereo not drawn)", "growth inhibition": "-28%"}, {"smiles": "CCCCCCCCCCN(CCCCCCCCCC)CC(O)c1cc(-c2ccccc2)nc2ccccc12", "note": "(stereo not drawn)", "growth inhibition": "93% (active)"}, {"smiles": "CC1(C)C(=O)C(C(Cl)(Cl)Cl)=C(Cl)C(=O)C1(Cl)Cl", "growth inhibition": "93% (active)"}, {"smiles": "Cc1cccc2c1CC1(C2)Cc2c(C)cccc2C1=O", "note": "(stereo not drawn)", "growth inhibition": "68%"}, {"smiles": "Oc1c(Cl)cc(C(c2cc(Cl)c(O)c(Cl)c2)C(c2cc(Cl)c(O)c(Cl)c2)c2cc(Cl)c(O)c(Cl)c2)cc1Cl", "growth inhibition": "98% (active)"}, {"smiles": "Cc1ccc(S(=O)(=O)NC(Cc2ccccc2)C(=O)CCl)cc1", "note": "(stereo not drawn)", "growth inhibition": "98% (active)"}, {"smiles": "CCOC(=O)/C(C#N)=C/c1coc2cc(C)cc(C)c2c1=O", "growth inhibition": "98% (active)"}, {"smiles": "CN(C)/N=C\\C1CC=CCC1", "note": "(stereo not drawn)", "growth inhibition": "-61%"}, {"smiles": "NCC(=O)N/N=C/c1ccc([N+](=O)[O-])o1", "growth inhibition": "15%"}, {"smiles": "CCc1cc(CC)c(-c2ccco2)c(COC(=O)NC)c1", "growth inhibition": "78% (active)"}]}, {"experiment": "NCI Yeast Anticancer Drug Screen. Data for the sgs1 mgt1 strain (AID 161)", "details": "S. cerevisiae sgs1 mgt1 strain, at 50.0 µM, stronger effect = higher value", "method_in_brief": "as §1", "values": [{"smiles": "CCCCC#C[I+]c1ccccc1", "growth inhibition": "93.2% (active)"}, {"smiles": "CCOC(=O)C1C(c2cccc(OC)c2O)c2cc3c(cc2OC1(C)N1CCCC1)OCO3", "note": "(stereo not drawn)", "growth inhibition": "34.5%"}, {"smiles": "Nc1ncnc2nn(C3OC(CO)C(O)C3O)nc12", "note": "(stereo not drawn)", "growth inhibition": "-22.1%"}, {"smiles": "Nc1nc(-c2ccc3c(c2)Sc2ccccc2O3)cs1", "growth inhibition": "91.3% (active)"}, {"smiles": "O=C1C=CC(Nc2cccc([N+](=O)[O-])c2)C1Nc1cccc([N+](=O)[O-])c1", "note": "(stereo not drawn)", "growth inhibition": "91.5% (active)"}, {"smiles": "O=C(CC(=O)c1ccccc1)CC(=O)c1ccccc1", "growth inhibition": "74.7% (active)"}, {"smiles": "Fc1ccc(CSC(=S)Nc2ccc(Br)cc2)cc1", "growth inhibition": "94.8% (active)"}, {"smiles": "Cc1cc([N+](=O)[O-])c2nnnn2c1", "growth inhibition": "-15.2%"}, {"smiles": "CN(c1ccc(C(N)=O)cc1)c1c(O)c2ccccc2[nH]c1=O", "growth inhibition": "14.6%"}, {"smiles": "O=C(/C=C\\c1cccc2ccccc12)c1ccccn1", "growth inhibition": "98.8% (active)"}, {"smiles": "COc1ccc2c(c1)CCc1c(CO)c(COC(=O)NC(C)C)n(C)c1-2", "growth inhibition": "96.5% (active)"}, {"smiles": "O=C1CC(O)CC(=O)C1=C(O)CCCCCCCCCCc1ccccc1", "note": "(stereo not drawn)", "growth inhibition": "74.2% (active)"}, {"smiles": "CC1CCN(CCCOC(=O)c2ccccc2)CC1", "growth inhibition": "62.1%"}, {"smiles": "Cc1ccc(S(=O)(=O)OC2COC3C(OS(=O)(=O)c4ccc(C)cc4)COC23)cc1", "note": "(stereo not drawn)", "growth inhibition": "26.4%"}, {"smiles": "Cc1nn(C(=S)S)c(C)c1N=Nc1cccc(F)c1", "growth inhibition": "88.6% (active)"}, {"smiles": "O=C1C(=Cc2ccccc2O)N=C(c2ccccc2)N1n1c(-c2ccccc2)nc2ccccc2c1=O", "growth inhibition": "75.7% (active)"}, {"smiles": "O=C1/C(=C/c2ccccc2)CNC/C1=C\\c1ccccc1", "growth inhibition": "95.2% (active)"}, {"smiles": "Cc1cc(Br)c(P(=O)(O)O)cc1[N+](=O)[O-]", "growth inhibition": "72% (active)"}, {"smiles": "Oc1cc(Cc2ccccc2)c(Cc2ccccc2)cc1O", "growth inhibition": "92.1% (active)"}, {"smiles": "O=S1(=O)CCN(c2ccccc2CC(c2c[nH]c3ccccc23)c2c[nH]c3ccccc23)CC1", "growth inhibition": "87.7% (active)"}, {"smiles": "CCCCCC(O)C(C)CO", "note": "(stereo not drawn)", "growth inhibition": "-4.2%"}, {"smiles": "Cc1cc(=O)c2cc(N=Cc3ccc([N+](=O)[O-])o3)ccc2o1", "growth inhibition": "42.6%"}, {"smiles": "CN(C)C(=S)/N=c1\\ssc(=S)n1Cc1ccco1", "growth inhibition": "-15.8%"}, {"smiles": "O=[N+]([O-])c1ccc2nc(Nc3ccccc3)c(Nc3ccccc3)nc2c1", "growth inhibition": "63.9%"}, {"smiles": "CC(=O)NC(CCC(=O)O)C(=O)O.[NH-]C1CCCCC1[NH-].[Pt+2]", "note": "(stereo not drawn)", "growth inhibition": "100% (active)"}, {"smiles": "CC(=O)Oc1c2c(c(C)c3ccccc13)C(=O)c1cccnc1C2=O", "growth inhibition": "98.7% (active)"}, {"smiles": "C=C1C(=O)OC2C(C)C3C=CC(=O)[C@@]3(C)C(OC(=O)/C(C)=C/C)C1[C@@H]2OC(C)=O", "note": "(stereo partly drawn)", "growth inhibition": "87.8% (active)"}, {"smiles": "O=C(O)/C=C/c1ccc2c(c1)CC1(Cc3ccccc3C1)C2", "growth inhibition": "73% (active)"}, {"smiles": "C(=C\\c1ccc(-[n+]2nc(-c3ccccc3)nn2-c2ccccc2)cc1)/c1ccccc1", "growth inhibition": "93.4% (active)"}, {"smiles": "O=CC(O)C(O)C(O)C(O)C(=O)NCCCCCCCCCCCCNC(=O)C(O)C(O)C(O)C(O)C=O", "note": "(stereo not drawn)", "growth inhibition": "21.9%"}, {"smiles": "CCCCCCCCCCN(CCCCCCCCCC)CC(O)c1cc(-c2ccccc2)nc2ccccc12", "note": "(stereo not drawn)", "growth inhibition": "38.8%"}, {"smiles": "CC1(C)C(=O)C(C(Cl)(Cl)Cl)=C(Cl)C(=O)C1(Cl)Cl", "growth inhibition": "64.9%"}, {"smiles": "Cc1cccc2c1CC1(C2)Cc2c(C)cccc2C1=O", "note": "(stereo not drawn)", "growth inhibition": "57.6%"}, {"smiles": "Oc1c(Cl)cc(C(c2cc(Cl)c(O)c(Cl)c2)C(c2cc(Cl)c(O)c(Cl)c2)c2cc(Cl)c(O)c(Cl)c2)cc1Cl", "growth inhibition": "42.8%"}, {"smiles": "Cc1ccc(S(=O)(=O)NC(Cc2ccccc2)C(=O)CCl)cc1", "note": "(stereo not drawn)", "growth inhibition": "88.8% (active)"}, {"smiles": "CCOC(=O)/C(C#N)=C/c1coc2cc(C)cc(C)c2c1=O", "growth inhibition": "79.9% (active)"}, {"smiles": "CN(C)/N=C\\C1CC=CCC1", "note": "(stereo not drawn)", "growth inhibition": "30.9%"}, {"smiles": "NCC(=O)N/N=C/c1ccc([N+](=O)[O-])o1", "growth inhibition": "73.2% (active)"}, {"smiles": "CCc1cc(CC)c(-c2ccco2)c(COC(=O)NC)c1", "growth inhibition": "94.3% (active)"}]}]}
